Compound activity from PubChem BioAssay.
ABCB6 inh 2 = ABCB6 transporter inhibitors, primary screen, K562-ABCB6 cells, flow cytometry, MLPCN library. fluorescence ratio to DMSO, % at 10 µM. K562-ABCB6 porphyrin accumulation, 1 h; active compounds read low. hit rate 0.19% among 360,000. ATP-binding cassette sub-family B member 6 (Homo sapiens), Q9NP58;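 active = fluorescence ratio to DMSO below 75%, the collection mean minus 3 SD; inconclusive = too few cells collected in the well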;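 also: signal is porphyrin accumulated inside mitochondria; 100% equals median channel fluorescence of DMSO control wells; lower ratio means ABCB6 inhibition with less porphyrin fluorescence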
MIN6 prolif = inducers of MIN6 beta-cell proliferation, primary screen, ATP luminescence, uHTS | MIN6 cells proliferation, ATPlite luminescence, 48 h; cells starved in 0.2% serum; 100% = growth in 10% serum | proliferation, % at 10 µM | hit rate 0.29% among 330,000 | AID 2380, 2010;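 active = compounds whose signal lies at least 3.5 SD above the mean of all wells on their plate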;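 also: 0% = DMSO-treated cells in low-serum medium and 100% = 10% serum control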
hiPSC survival = enhancers of single-cell hiPSC survival, primary screen, ATPlite luminescence | 100% = ROCK inhibitor wells, 0% = DMSO | survival enhancement, % at 20 µM | hit rate 0.044% among 360,000 | AID 602274, 2012; in the data active = survival enhancement above about 18%;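 also: cells exposed to compounds for 16 hours before the ATP read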
Cardio protect = cardioprotection against H2O2-induced cell death, primary screen, uHTS, H9c2 cells, ATPLite luminescence; H9c2 cardiomyocytes, H2O2 injury protection, 2 h; protection from H2O2 cell death, % at 20 µM; hit rate 0.63% among 360,000; AID 588492, 2011;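 active = compounds giving at least 50% protection of heart cells from peroxide-induced death in the single-dose screen, raw or plate-pattern-corrected value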;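 also: 0% = DMSO wells with peroxide and 100% = DMSO wells without peroxide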
Myeloid diff 2 = induction of myeloid progenitor differentiation, primary screen, cell-based, flow cytometry, MLPCN library; AID 624256, 2012; calls only at 10 µM; hit rate 1% among 360,000; ER-HoxA9 myeloid progenitors, lysozyme-GFP differentiation;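 active = normalized GFP-positive differentiation at or above the plate's own cutoff, the solvent-only control mean plus 3 SD; inconclusive = no clear call, values can overlap the other calls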;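 also: cells exposed to compound for four days before flow analysis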
Myeloid diff = inducers of myeloid progenitor differentiation, confirmation, cell-based, GFP/Mac1 flow cytometry, cherry pick 01; ER-HoxA9 myeloid progenitors, GFP/Mac1 double-positive flow; hit rate 2% among 2,300; AID 651706, 2012; shares compounds with Myeloid diff 2; calls only;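 active = share of green or green-and-red cells above 9 and 9% in run 1 or 4 and 3% in run 2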
GFP autofluor = counter-screen for myeloid differentiation promoters: compound fluorescence; shares compounds with Myeloid diff 2; ER-HoxA9 myeloid progenitors, no estrogen, GFP autofluorescence flow cytometry; vehicle wells 0%, positive control 100%; fluorescence response, % (concentration not given with the values); hit rate 7.4% among 2,300; AID 651707;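 active = over 5% cells positive for green fluorescent reporter, or over 2% positive for both it and APC stain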;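 also: range taken on the double positive population between DMSO and positive control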
An asterisk follows results filed as active; i = inactive; ? = inconclusive; / = no result given; + = active, no number. Sampled rows, rich in hits. Any-hit rate of the full collection: about 2.2%.

SMILES	ABCB6 inh 2	MIN6 prolif	hiPSC survival	Cardio protect	Myeloid diff 2	Myeloid diff	GFP autofluor
Cc1ccc(NC(=O)c2nc[nH]c2C(=O)N(C)CCO)cc1	107	/	0	-18	i	/	/
Cn1c(-c2ccccc2)cc(=O)cc1-c1ccccc1	96	/	4	1	i	/	/
CCCOc1ccccc1C1NC(=O)NC(C)=C1C(=O)OCCOC (configuration not stated)	106	0	-1	5	/	/	/
COC(=O)c1c(NC(=O)c2ccccc2)sc2c1CC(C)(C)NC2(C)C	100	-6	-2	10	i	/	/
Cc1n[nH]c(C)c1N1C(=O)c2cccc3c(Br)ccc(c23)C1=O	98	-5	-1	6	i	i	0
O=C(O)CC1SC(=Nc2cccc(C(F)(F)F)c2)NC1=O (configuration not stated)	91	1	-1	-3	i	/	/
COc1ccc(F)cc1S(=O)(=O)n1nnc2ccccc21	108	-1	0	13	i	i	0
O=C(N/N=C/c1ccc(-c2ccc([N+](=O)[O-])cc2)o1)c1cccnc1	102	-4	0	25	i	/	/
CCCOc1ccc(-c2c(C(=O)N/N=C/c3ccccc3OCC)nnn2-c2nonc2N)cc1	97	7	-1	1	i	/	/
Cc1cc(C(F)(F)F)nc(SCC(=O)c2cccc([N+](=O)[O-])c2)n1	96	-2	-2	5	i	i	0
N#Cc1c(-c2ccc(F)cc2)cc(-c2cccnc2)nc1N	98	0	-1	-11	i	/	/
CSC1=NSC2=NC(=O)/C(=C/c3coc4ccc(O)cc4c3=O)C(=N)N12	303	0	2	7	+	i	2
COc1cccc(OC)c1C(=O)Nc1nc2ccc(S(C)(=O)=O)cc2s1	94	-1	-1	4	+	i	0
O=c1c2ccccc2nc(-c2ccccc2Cl)n1O	99	-1	0	0	i	/	/
Cc1ccc(N2CCN(C(=O)c3[nH]c(C(F)(F)F)nc3-c3ccccc3)CC2)cc1	92	/	4	-1	i	/	/
Cc1cc(C)n(C(=O)c2ccc(C)c(Br)c2)n1	98	-4	0	0	i	/	/
O=C(NC1CC2CCC1C2)c1ccco1 (configuration not stated)	100	3	0	3	i	i	0
O=C(Nc1ccccc1C(=O)Nc1ccncc1)c1cccc([N+](=O)[O-])c1	97	-2	0	6	i	/	/
Cc1cccc(C)c1-n1nnnc1S(=O)(=O)Cc1ccccc1Cl	105	-4	3	-12	i	i	0
CC(C)(C)C(=O)N1CCN(c2nc3ccccc3s2)CC1	99	-1	0	-4	i	/	/
CCCCCCn1cc(C(=O)O)c(=O)c2cc(F)c(N3CCN(C)CC3)cc21	99	-3	0	3	i	/	/
Cc1cc(NC(=S)N(CCN2CCOCC2)Cc2ccccc2F)ccc1Cl	97	4	0	-2	i	/	/
CC(Oc1cccc(Br)c1)C(=O)NNC(=O)c1ccccn1 (configuration not stated)	100	-6	-2	79*	+	i	2
O=C(NCCNS(=O)(=O)c1cccc(C(F)(F)F)c1)c1cc(OCC(F)(F)F)ccc1OCC(F)(F)F	92	-1	0	1	i	i	0
COC(=O)c1ccc(Sc2nnnn2-c2ccccc2)c([N+](=O)[O-])c1	93	-3	0	-1	i	/	/
SMILES	ABCB6 inh 2	MIN6 prolif	hiPSC survival	Cardio protect	Myeloid diff 2	Myeloid diff	GFP autofluor
CCOc1ccc(C(=O)C[n+]2cccc3cc(C)ccc32)cc1	558	-3	0	-14	+	i	54*
CC(=O)NC1CC2CCCC(C1)N2S(=O)(=O)c1cccc(F)c1 (configuration not stated)	103	2	1	16	+	i	0
CC1=C(C(=O)OC(C)C)C(c2cccs2)N2C(=O)CCSC2=N1 (configuration not stated)	97	4	8	6	i	i	0
COc1ccccc1/C=N/NC(=O)c1cccc(OC(F)(F)C(F)F)c1	104	0	1	-8	i	/	/
O=C(CCC(=O)N1CCCC1)Nc1nnc(C2CCCCC2)s1	93	0	0	-2	i	/	/
CCOc1ncccc1C(=O)N1CCN(S(=O)(=O)c2ccc3ccccc3c2)CC1	100	2	0	-2	i	i	0
CCCn1c(=O)c2ccccc2n2c(Sc3nnnn3-c3ccccc3)nnc12	94	0	-5	2	i	/	/
COc1cc(C2C(=O)N(C3CCCC3)CC(=O)N2Cc2ccco2)ccc1OC(C)C (configuration not stated)	104	-2	6	6	i	/	/
Cn1c(Cn2cnc(Cl)c2Cl)nc2ccccc21	100	-1	-2	0	i	i	1
CCCN1Cc2cccc(C(=O)N3CCN(c4ccc(OC)cc4)CC3)c2C1=O	89	-4	-2	-2	i	/	/
Cc1oc(C(=O)O)cc1CSc1nnc(-c2ccccc2)n1C	100	-3	0	1	i	i	1
Cc1ccc(C)c(N2N=C(C(=O)Nc3nccs3)CCC2=O)c1	103	-3	0	2	i	/	/
O=C(Nc1ccccc1N1CCOCC1)c1cccc2c(Br)cccc12	104	1	-1	-8	+	i	0
O=c1oc2ccccc2c(Nc2ccccc2O)c1[N+](=O)[O-]	94	-1	0	-4	+	i	0
Cc1cc(N2CCN(C(=O)c3[nH]c(C(F)(F)F)nc3-c3ccccc3)CC2)c2ccccc2n1	98	/	-4	4	i	i	82*
COc1cc(NC(=O)CCc2c(C)nc3nc(C)nn3c2C)cc(OC)c1	101	-1	0	10	i	/	/
CN(c1ccc(C(=O)NCc2ccc3c(c2)OCO3)cc1)S(=O)(=O)c1ccccc1	98	-2	-1	-10	i	i	1
CN1CCN(c2ccc(CNC(=O)c3ccc(-c4ccc(F)c(F)c4)c4ccoc34)cc2)CC1	101	/	2	-9	+	i	2
